Reference: PubChem BioAssay AID1159580 (chemical genetic matrix, 2015)
Hit rate of the full screen: of about 5,500 compounds, about 2,000 (36%) were called active. Not shown: some 18% with an inconclusive outcome. Rule as the data show it: active = normalized growth mostly below about 0.91 (no sharp cut-off); inconclusive = no clear call, values can overlap the other calls; inactive = mostly above about 0.92. The list shows a part of the results.

Experiment: chemical genetic growth profiling, strain panel (AID 1159580);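 also: tested at 20 µM; growth read once vehicle control cultures reached saturation at 30 °C; 1 = growth at the plate median or of vehicle wells; lower values mean less growth of the strain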
Conditions: S. cerevisiae deletion strains, growth OD

Measured: normalized growth

CC1=C(/C=C/C(C)=C/C=C/C(C)=C/C(=O)Nc2ccc(O)cc2)C(C)(C)CCC1
inactive: locus YAL013W, strain DEP1, hits give low values 0.99 | locus YAL040C, strain CLN3, hits give low values 1.09 | locus YCL061C, strain MRC1 (second series), hits give low values 0.995 | locus YDR150W, strain NUM1, hits give low values 1.01 | locus YDR363W, strain ESC2, hits give low values 0.968 | locus YER002W, strain NOP16, hits give low values 1.02 | locus YGR078C, strain PAC10, hits give low values 1.02 | locus YMR263W, strain SAP30, hits give low values 0.994 | locus YMR307W, strain GAS1, hits give low values 0.989 | locus YNL128W, strain TEP1, hits give low values 1.02 | locus YNL175C, strain NOP13, hits give low values 1.02 | locus YNL197C, strain WHI3, hits give low values 1.01 | locus YNL224C, strain SQS1, hits give low values 0.998 | locus YNL322C, strain KRE1, hits give low values 0.993 | locus YOR083W, strain WHI5 (second series), hits give low values 0.952
